In the library only some 4.6% were active in any assay of this set; here they are far more common.
D1 antagonist – blocks dopamine activation of the human D1 receptor. P21728. HEK293 TREx D1 cells, calcium flux, dopamine EC80; active compounds read low. activity change, negative = inhibition, % at 10 µM. hit rate 3.2% among 360,000. AID 504652; in the data active = activity change below about -30%
Target sequence (P21728 whole entry, looked up): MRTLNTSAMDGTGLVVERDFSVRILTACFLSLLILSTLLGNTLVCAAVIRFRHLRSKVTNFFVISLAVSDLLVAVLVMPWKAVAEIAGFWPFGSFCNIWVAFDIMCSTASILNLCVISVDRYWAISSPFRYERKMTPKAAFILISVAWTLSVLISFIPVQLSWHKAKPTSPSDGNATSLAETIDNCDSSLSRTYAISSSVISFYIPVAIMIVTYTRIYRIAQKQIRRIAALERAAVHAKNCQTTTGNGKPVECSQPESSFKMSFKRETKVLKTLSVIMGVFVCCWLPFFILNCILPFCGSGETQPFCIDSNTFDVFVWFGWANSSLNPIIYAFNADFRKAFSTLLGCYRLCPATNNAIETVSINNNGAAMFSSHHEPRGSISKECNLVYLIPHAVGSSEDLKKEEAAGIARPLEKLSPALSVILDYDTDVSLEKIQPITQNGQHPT
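Cells carrying a force-coupled, tetracycline-inducible human D1 receptor report calcium flux. Each well gets a 10 s baseline, compound with 180 s monitoring, then an EC80 dopamine stimulus with a second 180 s kinetic read.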
TRHR agonist – TRH receptor (human) agonism | hit rate 0.18% among 360,000 | AID 493084 | TRHR cells, calcium flux fluo-8, FDSS agonist mode | activation, % at 2 µM
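TRHR-expressing cells, plated overnight in medium with 10% serum, were loaded with fluo-8 calcium dye at room temperature. After a 10 s baseline, library compound was pin-added and calcium release was recorded kinetically (ex 480/em 530) as agonist response.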
D1 ag – activates the human D1 dopamine receptor; HEK293 T-REx D1 cells, calcium flux, agonist mode; activation, % at 2 µM; hit rate 1% among 360,000
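Agonism was scored from calcium flux recorded over 180 s (1 read/s) after pintool compound addition, following a 10-cycle baseline. Cells were inducible force-coupled HEK293 TREx D1, plated overnight at 30 C and loaded with no-wash calcium dye.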
TRHR enhancer – allosteric enhancers of human TRH receptor; TRHR cells, fluo-8 calcium fluorescence, EC20 TRH enhancement; hit rate 0.66% among 360,000; enhancement, % at 2 µM; P34981; in the data active = enhancement above about 30%
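TRHR-expressing cells loaded with fluo-8 calcium dye were read kinetically (ex 480/em 530) during compound addition, then stimulated with an EC20 of TRH (10 nM final). Enhancement of the Gq-mediated intracellular calcium response was scored.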
D1 PAM – enhances dopamine response at the human D1 receptor | hit rate 0.036% among 360,000 | HEK293 TREx D1 cells, calcium flux, dopamine EC20 potentiation | potentiation, % at 10 µM | P21728; in the data active = potentiation above about 30%
Hits are given with their value; n = inactive; x = no result shown; ! = not active in a repeat. Rule as the data show it, unless noted: active = activation above about 30%; inactive = the rest.

SMILES	D1 antagonist	TRHR agonist	D1 ag	TRHR enhancer	D1 PAM
Cc1cc(CNC(=O)C2CCC(=O)N(Cc3cccc(C(F)(F)F)c3)C2)no1 (stereo not given)	n	n	n	31	n
COC(=O)c1c(C)oc2ccc(N(C(=O)c3ccncc3)S(=O)(=O)c3ccc(OC)cc3)cc12	-48	n	n	n	n
CCCOc1ccc(C(=O)NNC(=S)NC(=O)c2cccs2)cc1	n	n	104	n	n
Cc1cc(CNC(=O)C2CCC(=O)N(CCc3cccc(F)c3)C2)nn1C (stereo not given)	n	n	n	n	n
Cc1cccc2c1-c1sc(C(=O)NCCc3ccc(Cl)cc3)cc1CO2	n	n	n	n	n
CC(/C=C\c1cccnc1)=C/C(=O)O	-62!	n	n	n	n
COc1cccc(/C=N\NC(=O)c2cc(OCC(F)(F)F)ccc2OCC(F)(F)F)c1	n	n	33	n	n
COc1ccc(CCNC(=O)CSc2cn(Cc3cccc(C)c3)c3ccccc23)cc1OC	n	n	34	n	n
CCc1ccc(OCC2c3cc(OC)c(OC)cc3CCN2C(=O)COc2ccccc2)cc1 (stereo not given)	n	n	n	n	n
COc1ccccc1NC(=S)NC(=O)Cc1ccc(Cl)cc1	-43.2	n	57.5	n	n
Cc1cc(NS(=O)(=O)c2cn(C)c(C)n2)ccc1Br	n	n	n	n	n
Cc1ccccc1C(=O)N1CCN(c2ccc(NC(=O)c3cccnc3)cc2)CC1	n	n	n	n	n
Cc1cccc(OCCSc2nc3ccc(NC(=O)c4cccs4)cc3s2)c1	n	n	n	n	n
CCOc1ccc(S(=O)(=O)N(C(=O)c2ccncc2)c2ccc3oc(C)c(C(=O)OC)c3c2)cc1	-46	n	n	n	n
C=CCn1c(CCc2ccccc2)nnc1SCC(N)=O	n	n	n	32.3	n
CCCn1ncc(OC)c(Cl)c1=O	-59.4	n	n	n	n
CN1CCN(C2(CNC(=O)c3ccc(C(C)(C)C)cc3)CCCCC2)CC1	n	n	n	n	n
Cc1cccc(-c2nc3c4ccccc4n(Cc4cccc(Cl)c4)c(=O)n3n2)c1	n	n	n	n	n
COc1ccc(N2CCN(CCCNC(=O)c3ccc4nc(Cc5ccccc5)oc4c3)CC2)cc1	n	n	n	n	n
CCc1ccccc1Nc1cc(C(=O)NCc2ccc(C)cc2)c2ccccc2n1	n	n	n	n	n
Cc1ccc(C)c(C2NC(=O)c3ccccc3N2)c1 (stereo not given)	n	n	n	37.4	n
CC(C)C[C@H]1CN=C(Nc2ccccc2)N1CCCC1CCCC1	n	n	41	n	n
COc1ccc(CNC(=O)CN(c2ccccc2)S(=O)(=O)N(C)C)cc1	-32!	n	n	n	n
CC(=O)Nc1ccc(CN(C)CC2CCCN(CCc3cccc(C(F)(F)F)c3)C2)cc1 (stereo not given)	n	n	n	n	n
CCC(Cn1nnc2ccccc2c1=O)NC(=O)Nc1ccc(C)cc1C (stereo not given)	n	n	n	n	n
SMILES	D1 antagonist	TRHR agonist	D1 ag	TRHR enhancer	D1 PAM
CC(C(=O)Nc1ccc2c(c1)OCO2)c1ccc([N+](=O)[O-])cc1 (stereo not given)	n	n	112	n	n
Cc1c(NC(=O)CSc2nncn2-c2ccccc2)c(=O)n(-c2ccccc2)n1C	n	n	n	n	n
CC(Oc1ccc2ccc(=O)oc2c1)C(=O)NC(Cc1c[nH]c2ccc(O)cc12)C(=O)O (stereo not given)	-87.4	n	n	n	n
CCOC(=O)c1cc(-c2ccc(OC)cc2)n(CCC(=O)NCc2ccccc2OC)c1C	n	n	n	n	n
O=C(CSc1cc(Cl)ccc1Cl)NCCCn1ccnc1	n	n	n	n	x
COCCOC(=O)c1c(NC(=O)CNCc2ccco2)sc(C(N)=O)c1C	-35	n	n	n	n
O=S1(=O)CCN(C(CO)c2ccccc2)CC1 (stereo not given)	n	n	n	n	n
O=c1[nH]ncc2c3ccccc3n(Cc3ccc(F)cc3)c12	n	n	n	n	n
CCOC(=O)N1CCc2c(sc3c2c(=O)n(CCc2ccccc2)c(=O)n3Cc2ccc(F)cc2)C1	n	n	n	n	n
COc1cc(-c2cc(OC)c3c(C)oc(C)c3c(=O)c2)ccc1OC(=O)c1ccccc1F	n	n	n	n	n
Cc1cc(NC(=O)CSc2ccc3nnc(-c4ccccn4)n3n2)no1	-32	n	n	n	n
O=C(/C=C/c1cccc([N+](=O)[O-])c1)NCCN1C(=O)S/C(=C\c2ccc(F)cc2)C1=O	-40	n	n	n	n
O=C1CN(C(=O)c2ccccc2C(F)(F)F)C(c2ccccc2)c2cc(F)ccc2N1 (stereo not given)	n	n	n	n	n
NC(=O)C1CCN(c2nc(C3CC3)nc3c2nnn3Cc2ccccc2)CC1	n	n	n	30	n
CSC1=C(C#N)C(c2ccccc2Cl)C(C(=O)c2cccs2)C(O)(C(F)(F)F)N1 (stereo not given)	-31.0	n	n	n	n
Cc1oc(-c2ccc(Cl)cc2)nc1CN1CCC(C(=O)N2CCN(Cc3ccccc3)CC2)CC1	-68	n	33	n	x
O=C(NCCCN1CCOCC1)c1ccccc1N1C(=O)[C@@H]2Cc3c([nH]c4ccccc34)C(c3cccc(Cl)c3)N2C1=O (stereo not given in full)	-46	n	n	n	n
CCCN(CCC)CCCNC(=O)Cn1cnc2onc(-c3ccc(F)cc3)c2c1=O	n	n	n	n	n
Cc1cccc(Cn2c(=O)n(Cc3ccccc3)c(=O)c3oc4ccccc4c32)c1	n	n	n	n	n
CC1C(=O)CCC1(C(=O)O)c1ccccc1 (stereo not given)	n	n	n	33	n
COC(=O)c1ccc([C@H]2Nc3ccc(S(=O)(=O)Nc4cccc(C)c4)cc3[C@H]3C=CC[C@H]32)cc1	-85.4	n	n	n	n
Cc1cc(Nc2cccc(C(F)(F)F)c2)nc2ccc(NC(=O)c3cccc(Cl)c3)cc12	n	n	n	n	n
O=C(CN1CCCCCC1)N1c2ccccc2Sc2ccccc21	n	n	n	n	n
Cc1ccc(NC2=NC3(CCCC3)N=C(N)N2)c(C)c1	-37	n	n	n	n
CC#CC(=O)N1CCC(Oc2cccc(C(=O)NCc3ccccn3)c2)CC1	n	n	n	n	n
Cc1ccccc1Nc1c(-c2c[nH]c3ccccc23)nc2cccc(C)n12	n	n	32.7	n	n
Cn1nc(C(F)(F)F)c(CNC(=O)C(C)(C)CCl)c1N1CCOCC1	n	n	n	n	n
O=c1c2[nH]c3ccsc3c2cnn1Cc1ccccc1F	n	n	n	n	n
C/C(=N\NC(=O)COc1ccc([N+](=O)[O-])cc1)c1ccco1	n	n	n	n	n
COc1ccc(-c2nnc(C3CCN(S(=O)(=O)c4cccc(Cl)c4)CC3)o2)cc1	n	n	n	n	n

Source: PubChem BioAssay (National Center for Advancing Translational Sciences (NCATS))
